Rows were chosen to be rich in hits. Some 4.7% of all compounds tested hit in one or more screens of this group.
ADAM17 inh: inhibits human ADAM17 | P78536 | recombinant ADAM17, EDANS/DABCYL FRET peptide cleavage | inhibition, % at 6.95 µM | 0.83% of 370,000 active;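 active = inhibition above the mean of compounds lying between control limits plus 3 SD, set per campaign, cut at about 8.5% in these data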;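 also: 0% = DMSO-only wells as the low control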
Target sequence (P78536 215-824 limits assumed): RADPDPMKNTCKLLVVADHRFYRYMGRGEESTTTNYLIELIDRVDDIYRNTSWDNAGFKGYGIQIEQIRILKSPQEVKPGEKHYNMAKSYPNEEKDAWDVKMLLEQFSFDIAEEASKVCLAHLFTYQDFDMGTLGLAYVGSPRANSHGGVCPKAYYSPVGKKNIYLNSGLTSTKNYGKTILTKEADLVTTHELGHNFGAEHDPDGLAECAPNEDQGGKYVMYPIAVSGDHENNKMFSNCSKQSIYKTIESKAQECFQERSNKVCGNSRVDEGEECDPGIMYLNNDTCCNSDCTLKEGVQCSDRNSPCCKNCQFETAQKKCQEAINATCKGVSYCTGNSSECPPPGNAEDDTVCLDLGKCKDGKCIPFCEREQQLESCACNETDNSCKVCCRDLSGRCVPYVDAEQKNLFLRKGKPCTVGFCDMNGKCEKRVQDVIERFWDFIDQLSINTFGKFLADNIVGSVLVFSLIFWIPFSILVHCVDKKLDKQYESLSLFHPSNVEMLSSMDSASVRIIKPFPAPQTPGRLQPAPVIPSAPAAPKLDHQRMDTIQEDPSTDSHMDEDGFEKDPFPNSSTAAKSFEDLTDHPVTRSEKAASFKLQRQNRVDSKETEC
KLK7 zymogen act: proKLK7 (human) activation, primary screen | purified proKLK7, EDANS-DABCYL substrate fluorescence; 100% is mature enzyme control, 0% vehicle | P49862 | activation, % at 7 µM | AID 652039 | 0.9% of 370,000 active;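 active = activation above the mean of all tested compounds plus 3 SD, computed per campaign excluding outliers beyond control limits, cut at about 13% in these data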
DSG3 Ab inh: human desmoglein-3 autoantibody binding inhibition | P32926 | DSG3-coupled beads, scFv-anti-DSG3-GFP binding, flow cytometry; hits give low values | binding (percent of control), % at 10 µM | 0.48% of 310,000 active | AID 588358;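 active = binding more than 3 SD below its plate's average and above zero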;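 also: hits lower antibody fragment binding to DSG3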
ADAM10 inh: ADAM10 inhibition, QFRET primary screen; inhibition, % at 7 µM; recombinant ADAM10, EDANS/DABCYL FRET peptide cleavage, 3 h; 0.62% of 370,000 active;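 active = inhibition above a per-campaign cutoff equal to the mean of compounds falling between control-based bounds plus 3 SD, cut at about 20% in these data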;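 also: 0% = DMSO wells while the 100% control is not disclosed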
MPTP block: inhibitors of mitochondrial permeability transition pore | 1.4% of 360,000 active | inhibition, % at 10 µM | AID 602449 | isolated mouse mitochondria, Ca2+ swelling absorbance, 30 min;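 active = inhibition of 50% or more, scaled per plate between neutral and stimulator controls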;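 also: 0% = DMSO wells given calcium and 100% = 1 mM EGTA wells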
rCAG RNA binder: r(CAG) repeat RNA binding; TO-PRO-1 dye displacement fluorescence; inhibition, % at 3 µM; 1.3% of 370,000 active; AID 651821;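 active = inhibition above the plate cutoff, the mean of all test compounds on that plate plus 3 SD, cut at about 35% in these data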;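 also: 0% = DMSO alone and 100% = 100 µM mitoxantrone as full dye displacement; higher means more dye released from RNA so lower well fluorescence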
ADAM10 ctr: ADAM10 inhibition, counter-screen for ADAM17 exosite hits | recombinant ADAM10, EDANS/DABCYL FRET peptide cleavage, 3 h | shares compounds with ADAM17 inh | inhibition, % at 6.95 µM | AID 743256 | 47% of 2,900 active;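 active = mean inhibition over the triplicate runs exceeds the activity threshold set in the earlier primary screen, cut at about 20% in these data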;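 also: 0% = DMSO wells and 100% = marimastat wells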
ADAM17 confirm: confirmation of inhibitors of human ADAM17; 65% of 2,900 active; recombinant ADAM17, EDANS/DABCYL QFRET peptide cleavage; shares compounds with ADAM17 inh; inhibition, % at 6.95 µM;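 active = mean inhibition across replicates above the hit cutoff set in the primary screen, cut at about 8.5% in these data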;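 also: 0% = DMSO wells and 100% = marimastat wells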
The depositor's hits bear a star; i = inactive; x = no result given.

SMILES	ADAM17 inh	KLK7 zymogen act	DSG3 Ab inh	ADAM10 inh	MPTP block	rCAG RNA binder	ADAM10 ctr	ADAM17 confirm
O=C(O)c1cccc(-n2c(/C=C/c3ccccc3)nc3ccccc3c2=O)c1	-2.0	-0.5	103.9	4.1	-1.3	30.3	x	x
CC(=O)c1cccc(NC(=O)CN(c2ccc(C)cc2)S(=O)(=O)c2cccc3nonc23)c1	11.8*	0.1	97.7	22.8*	-1.3	11.6	25.2*	15.1*
COc1ccc(S[C@]2(C(=O)N3CCN(C(C)=O)CC3)CC(=O)N(C(=O)CCc3ccccc3)[C@@H]2c2ccc(OC)cc2)cc1	15.8*	1.1	x	19.0	x	9.8	23.9*	12.8*
COc1cccc(C(=O)Nc2nc(-c3ccc(S(=O)(=O)N4CCOCC4)cc3)cs2)c1	-0.3	-7.3	103.5	4.1	-2.4	11.1	x	x
O=C1NC(=O)c2c(Br)c(Br)c(Br)c(Br)c21	-2.2	0.0	115.4	-11.5	1.9	2.9	x	x
COC(=O)[C@]12C[C@H](CC(=O)NCC3CCCCC3)C(=O)N(CCc3ccc(OC)c(OC)c3)C1=C[C@H](C(C)(C)C)O[C@@H]2C	9.7*	0.4	x	6.8	x	4.9	19.1	11.0*
O=C(/C=C/c1ccc(Br)cc1)c1ccc(NC2=NCCCS2)cc1	8.8*	-2.7	100.3	14.0	18.3	1.4	25.7*	13.0*
COc1ccccc1-c1csc(C(O)(c2ccccc2)C(F)(F)F)n1 (stereo not given)	10.3*	1.1	x	16.6	0.9	1.9	33.6*	19.0*
O=C(Nc1ccc(S(=O)(=O)N2CCOCC2)cc1)c1nn(-c2ccc(F)cc2)ccc1=O	-1.2	-0.5	87.3	6.7	0.4	1.6	x	x
Cc1noc(C)c1S(=O)(=O)N(C)C[C@H]1Oc2c(NC(=O)C3CCCCC3)cccc2C(=O)N([C@H](C)CO)C[C@@H]1C	10.4*	-0.1	104.9	4.8	-2.1	1.3	4.9	1.5
CCCC/C=C1/C(c2ccccc2)N(Cc2ccc(OC)cc2OC)C2=NC(c3ccccc3)CC(=O)N21 (stereo not given)	-1.6	x	x	0.5	x	x	x	x
COc1cc(CN2C[C@@H](CO)O[C@@H](n3cnc4c(N5CCN(c6ccccc6)CC5)ncnc43)C2)cc(OC)c1OC	9.1*	0.1	x	5.2	-0.7	8.4	0.0	2.5
Cc1ccc(-n2c(SCC(=O)Nc3ccc(Oc4ccccc4)cc3)nnc2-c2ccco2)cc1	-0.3	0.3	x	-0.4	x	9.0	x	x
O=C(c1ccccc1)N1N=C(c2cccs2)CC1c1ccccc1O (stereo not given)	3.8	0.3	120.1	11.9	1.7	2.6	x	x
COc1ccc(Nc2nc(NCc3cccs3)nc3ccsc23)cc1OC	0.6	-0.1	x	-5.8	1.7	4.8	x	x
CC1(C)CC2CC(C)(CN2S(=O)(=O)c2ccc(C(=O)Nc3ccc(S(=O)(=O)N4CCOCC4)cc3)cc2)C1 (stereo not given)	8.2	-1.4	85.7	7.7	43.5	21.1	x	x
CCNC(=O)C/C(C)=N/NC(=O)C1CCCCC1	8.9*	-0.2	x	7.3	1.9	-0.4	-2.7	-0.2
O=C(NCCc1ccc(Cl)cc1)Nc1ccc(F)cc1	-2.7	0.1	83.3	2.0	0.9	-0.9	x	x
Cc1ccc(N(C)S(=O)(=O)c2cccc(C(=O)N3CCN(Cc4ccccc4)CC3)c2)cc1	9.3*	0.8	104.7	15.6	-0.1	-0.1	11.6	6.2
CC(Oc1ccc(Cl)cc1)c1ccnn1S(=O)(=O)c1ccccc1 (stereo not given)	8.9*	-0.3	x	2.8	0.9	-1.7	15.3	14.8*
O=[N+]([O-])c1ccc(O)c(/C=N/n2cnnc2)c1	9.2*	0.2	95.5	15.1	3.6	6.2	11.1	4.5
CCN1CCN(Cc2cc(=O)oc3cc(C)cc(C)c23)CC1	-1.4	0.7	100.8	3.5	-0.2	-6.0	x	x
O=S(=O)(c1ccc2nc(Cc3ccccc3)[nH]c2c1)N1CCOCC1	8.8*	0.3	102.1	17.5	-0.2	5.2	12.9	6.3
COCCN=C1Sc2ccccc2[C@@H]2C[C@H]3[C@H](CON3C)CN12	-0.5	0.5	x	-8.7	x	0.2	x	x
COc1cc(F)ccc1-c1csc(C(C)(O)c2ccccc2)n1 (stereo not given)	10.1*	0.4	x	18.3	1.4	-2.4	23.8*	11.4*
SMILES	ADAM17 inh	KLK7 zymogen act	DSG3 Ab inh	ADAM10 inh	MPTP block	rCAG RNA binder	ADAM10 ctr	ADAM17 confirm
CC(C)c1ccc(C2OCC(C)([N+](=O)[O-])CO2)cc1 (stereo not given)	0.7	-0.7	91.0	0.9	-2.2	3.5	x	x
CC(C)(C)OC(=O)NCc1ccc(CNC(=O)c2[nH]cnc2C(=O)N[C@@H](Cc2ccccc2)C(=O)OCc2ccccc2)cc1	12.0*	0.2	93.7	15.8	-0.7	11.7	33.8*	19.9*
COc1cccc(CNC(=O)[C@H]2CCCN2C(=O)[C@H]2CCCN2C(=O)OC(C)(C)C)c1	-0.4	-0.2	x	0.1	x	1.3	x	x
Cc1ccc(S(=O)(=O)N(C)CC(=O)NNC(=O)Cc2ccccc2F)cc1	11.3*	-0.4	105.3	5.3	-2.6	1.7	18.7	10.6*
CCCn1c(=S)[nH]c2cc(C(=O)N(CCO)Cc3ccccc3)ccc2c1=O	1.1	0.7	103.5	3.9	-1.0	-1.6	x	x
CCOC(=O)[C@]12CCCCC/C=C\1N(CCc1ccc(Cl)cc1)C(=O)[C@H]2CC(=O)NCCCCc1ccccc1	7.6	-0.8	x	12.9	x	6.0	x	x
Cc1noc(C)c1NC(=O)Nc1cccc2c1O[C@H](CN(C)S(=O)(=O)c1ccc(F)cc1)[C@@H](C)CN([C@H](C)CO)C2=O	11.1*	-0.2	102.6	2.6	0.0	-7.6	3.4	2.1
Cc1ccc(S(=O)(=O)Nc2ccccc2CNc2ccccn2)cc1	8.8*	0.0	103.9	13.6	3.3	6.4	18.5	10.4*
Cc1cc(C(=O)CCC(=O)N(C)CC(=O)Nc2ccccc2Br)c(C)s1	11.1*	0.4	102.8	5.8	0.0	2.6	-9.8	-1.5
Cn1cc(C2(c3c[nH]c4ccccc34)CCN(C(=O)OC(C)(C)C)CC2)c2ccccc21	11.1*	-0.9	x	10.0	x	5.1	2.8	7.1
CCOC(=O)[C@]12CCC=C1N(Cc1cccc3ccccc13)C(=O)[C@H](CC(=O)NCc1ccc(OC)c(OC)c1)C2	0.7	0.5	x	-5.8	-1.2	8.0	x	x
CCOC(=O)C1=C[C@@H](C(C)(C)C)N(S(=O)(=O)c2ccc([N+](=O)[O-])cc2)[C@H]1c1cccc(Cl)c1	-3.6	-0.3	x	1.3	x	3.7	x	x
CCOC(=O)[C@@]12CCC3=C1N(CCC3)C(=O)[C@H](CC(=O)NCC13CC4CC(CC(C4)C1)C3)C2	-4.7	0.1	x	1.6	x	1.5	x	x
CNC(=S)Nc1ccc(-c2nc3ccc(C)cc3s2)cc1	-208.3	2.7	102.5	i	1.9	13.8	x	x
